Where “and” joins values, the source holds several entries; their conditions need not be identical. Identical values can stand only once. Calls of active or inactive are those of the source. Cut-off read from the data, not from the text of the source: active = remaining activity below about 50%; inactive = the rest.

By remaining activity is commonly meant the signal under treatment as a percentage of the control signal.

For the test, the target named is Phospholipase D2 (Homo sapiens) (UniProt O14939). Put plainly: cellular phospholipase D2 activity inhibition – cell-based, HEK293, single concentration (AID 602143).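 Note: tested at 200 nM.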 The conditions noted are these: HEK293 cellular PLD2 activity, percent of control; active compounds read low.
Chain of Phospholipase D2 (Homo sapiens) (O14939 whole entry, looked up): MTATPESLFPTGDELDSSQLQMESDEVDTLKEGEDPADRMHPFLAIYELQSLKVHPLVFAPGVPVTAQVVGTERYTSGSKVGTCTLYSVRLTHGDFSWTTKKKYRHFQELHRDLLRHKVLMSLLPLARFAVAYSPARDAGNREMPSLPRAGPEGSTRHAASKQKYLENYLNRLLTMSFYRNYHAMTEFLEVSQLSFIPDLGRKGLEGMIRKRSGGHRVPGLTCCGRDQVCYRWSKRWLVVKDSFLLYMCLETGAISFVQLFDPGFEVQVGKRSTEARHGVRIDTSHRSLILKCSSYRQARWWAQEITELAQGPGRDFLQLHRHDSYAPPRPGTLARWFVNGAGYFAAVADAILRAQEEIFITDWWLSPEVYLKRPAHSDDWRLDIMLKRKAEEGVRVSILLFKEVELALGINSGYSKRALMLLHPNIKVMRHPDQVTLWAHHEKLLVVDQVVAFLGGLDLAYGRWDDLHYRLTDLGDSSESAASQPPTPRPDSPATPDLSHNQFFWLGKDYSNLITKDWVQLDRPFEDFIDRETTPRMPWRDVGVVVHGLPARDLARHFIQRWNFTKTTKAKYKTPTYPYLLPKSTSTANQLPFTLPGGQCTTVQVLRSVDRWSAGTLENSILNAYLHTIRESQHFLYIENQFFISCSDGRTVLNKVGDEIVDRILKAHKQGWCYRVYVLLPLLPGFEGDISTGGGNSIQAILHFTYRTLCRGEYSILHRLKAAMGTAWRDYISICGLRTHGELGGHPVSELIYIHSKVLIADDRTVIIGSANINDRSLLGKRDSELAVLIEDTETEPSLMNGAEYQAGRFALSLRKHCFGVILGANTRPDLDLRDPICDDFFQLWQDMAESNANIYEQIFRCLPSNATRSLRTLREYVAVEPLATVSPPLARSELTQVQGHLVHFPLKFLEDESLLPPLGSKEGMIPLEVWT
Chain of Phospholipase D2 (Homo sapiens) (O14939 whole entry, looked up): as above
With `O=C(NCCN1CCC2(CC1)C(=O)NCN2c1ccccc1)c1cc(-c2ccccc2)no1`, the remaining activity is 88.3% (inactive).
As to `O=C(NCCN1CCC2(CC1)C(=O)NCN2c1ccccc1)c1cc(Br)c(Br)o1`, the remaining activity is 77.1% (inactive).
The value for `O=C(NCCN1CCC2(CC1)C(=O)NCN2c1ccc(Cl)cc1)c1ccc2ccccc2c1` was 54.4% (inactive).
Turning to `CN(CCN1CCC2(CC1)C(=O)NCN2c1ccccc1)C(=O)c1ccc2ccccc2c1`, the remaining activity was 95.2% (inactive).
With `O=C(c1ccc(F)c(F)c1)N1CCC[C@@H]1CN1CCC2(CC1)C(=O)NCN2c1ccccc1` the figure was 124% (inactive); with `O=C(NCCN1CCC2(CC1)C(=O)NCN2c1cccc(Cl)c1)c1cnc2ccccc2c1`, 45.2% (active).
Turning to `O=C(c1cnc2ccccc2c1)N1CC(N2CCC(n3c(=O)[nH]c4ccccc43)CC2)C1`, the remaining activity is 77.3% (inactive).
`O=C(NCCN1CCC2(CC1)C(=O)NCN2c1ccccc1)C1CCc2ccccc2C1` (stereo not drawn): the remaining activity was 50.3% (inactive) and 75.3% (inactive).
The value for `O=C(NCCN1CCC2(CC1)C(=O)NCN2c1cccc(Cl)c1)c1ccc2ccccc2c1` was 72% (inactive); that for `O=C(CCCl)NCCN1CCC2(CC1)C(=O)NCN2c1cccc(F)c1` was 87.1% (inactive); that for `O=C1c2ccccc2C(=O)N1CCN1CCC2(CC1)C(=O)NCN2c1ccccc1` was 86.5% (inactive).
With `CN1CN(c2ccccc2)C2(CCN(CCNC(=O)c3ccc4ccccc4c3)CC2)C1=O` the figure was 57.9% (inactive); with `NC1(CN2CCC3(CC2)C(=O)NCN3c2ccccc2)CCCC1` (tested in a mixture with another compound), 74.2% (inactive).

The values are drawn from PubChem BioAssay AID602143 (Vanderbilt Specialized Chemistry Center, 2011).
